Many of the other results were omitted from the sample, so hits are more common in it than they were.
AMA1 RON2 block = disrupts binding of P. falciparum AMA1 to RON2; AlphaScreen AMA1-biotinylated RON2 peptide binding; Potency, µM (top dose mostly 58.2 µM), inactives show top-dose activity change, negative = inhibition, usual class: inhibitors; 360,000 tested, 0.2% active; active = well fitted inhibition curve with a large enough effect; inconclusive = small, poorly fitted or top-dose-only effect; inactive = no such curve, though single readings can be large or run the other way;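 also: potency is read from the fitted curve at half-maximal effect; 0% = vehicle wells and -100% = peptide control; nearly all actives have a fitted effect of over 45% in size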
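AMA1 (3D7) with his tag at 25 nM final met compounds first, then biotinylated RON2 peptide at 25 nM; detection used donor plus acceptor beads, 10 µg/mL apiece, read by AlphaScreen after 30 min at room temperature.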
Shiga inhibitor = inhibitors of Shiga toxin in Vero cells; inhibition, % at 38.7 µM; 290,000 tested, 9.2% active; Vero cells, Shiga toxin protein synthesis inhibition reporter; in the data active = inhibition mostly above about 28%, no sharp cut-off; inactive = mostly below about 43%; also: 0% is about no effect
Lassa entry inh = Lassa virus entry inhibition | Lassa virus pseudotype entry inhibition, cell reporter | Potency, µM (top dose mostly 37.9 µM), without a hit: top-dose activity change, negative = inhibition, usual class: inhibitors | 300,000 tested, 1.2% active | AID 540256; calls by dose curve; tested in HEK293 cells; also: potency is read from the fitted curve at half-maximal effect; % is scaled to controls: 0 for no effect and ±100 for the full control effect; nearly all actives have a fitted effect of over 50% in size
CHX counter = affects cycloheximide protein synthesis inhibition readout, counter-screen; cell reporter, cycloheximide protein synthesis inhibition counterscreen; max response, %; 300,000 tested, 12% active; AID 2314; in the data active = max response mostly above about 13%, no sharp cut-off; inactive = mostly below about 14%; also: read at 38.3 µM for the half of the compounds with a filed dose; 0% is about no effect
Marburg entry inh = blocks Marburg virus binding to or entry into cells | Marburg virus pseudotyped entry inhibition, cell reporter | Potency, µM (titrated, usually from 37.8 µM), for the others: top-dose activity change, negative = inhibition, actives largely listed as inhibitors | 300,000 tested, 1.8% active | AID 540276; calls by dose curve; tested in HEK293 cells; also: potency is read from the fitted curve at half-maximal effect; % is scaled to controls: 0 for no effect and ±100 for the full control effect
* hit, by the source's call; [ ] = dose if it differs, or a comment.

What do the screens show for `CC1(C)CC(=O)c2cnc(N3CCN(c4ccccc4)CC3)nc2C1`?
AMA1 RON2 block: -1%; Shiga inhibitor: 19; Lassa entry inh: -5%; CHX counter: -2; Marburg entry inh: 3%

Results for O=C(c1ccc(OCc2cn3ccccc3n2)cc1)N1CCN(S(=O)(=O)c2ccccc2F)CC1 ?
AMA1 RON2 block: -9%; Lassa entry inh: 0%; Marburg entry inh: inconclusive

What do the screens show for `COc1ccc(NC(=O)c2cnc3cc(C)ccn3c2=O)c(OC)c1`?
Marburg entry inh: -20%[46.1 µM]

Results for CCCn1c(NCc2cc(OC)ccc2OC)nc2ccccc21 ?
AMA1 RON2 block: 7%; Shiga inhibitor: 53; Lassa entry inh: 2%; CHX counter: 27*; Marburg entry inh: -28%

How did Cc1noc(C)c1COC(=O)c1cc(C)n(-c2ccccc2)c1C do in these assays?
AMA1 RON2 block: -15%; Shiga inhibitor: 38*; Lassa entry inh: -51%; CHX counter: 51*; Marburg entry inh: -29%

What do the screens show for `NC[C@@H]1O[C@H](C23CC4CC(CC(C4)C2)C3)Cc2c1ccc(O)c2O`?
AMA1 RON2 block: 2%; Shiga inhibitor: 14; Lassa entry inh: 18µM*; CHX counter: -5; Marburg entry inh: 13µM*

What do the screens show for `COC(=O)c1cccc(C(=O)N2CCCC(CNC(=O)c3ccccc3Cl)C2)c1` (stereo not given)?
AMA1 RON2 block: 6%; Shiga inhibitor: 33; CHX counter: 23

How did COc1ccc(C(=O)NCCc2c[nH]c3ccccc23)cc1 do in these assays?
AMA1 RON2 block: -10%; Shiga inhibitor: 77*; Lassa entry inh: inconclusive; CHX counter: 45*; Marburg entry inh: inconclusive

Results for COCc1ccc(C(=O)N2CCCC(CCC(=O)NCc3ccccc3F)C2)o1 (stereo not given) ?
AMA1 RON2 block: 6%; Shiga inhibitor: 8; Lassa entry inh: 2%; CHX counter: 9; Marburg entry inh: 5.6µM*

What do the screens show for `O=C(O)CCC(=O)Nc1cccc(C(=O)Nc2cccc(Cl)c2)c1`?
AMA1 RON2 block: 49%; Shiga inhibitor: -6; Lassa entry inh: inconclusive; CHX counter: 0; Marburg entry inh: -2%

Results for CCOC(=O)Cc1csc(NC(=O)c2ccc(Br)s2)n1 ?
Shiga inhibitor: 62*; CHX counter: 32*; Marburg entry inh: 1%

What do the screens show for `COc1ccc(C(CNC(=O)c2cc(S(=O)(=O)N3CCCC3)ccc2Cl)N2CCCC2)cc1` (stereo not given)?
AMA1 RON2 block: -2%

How did CCOc1ccc(NC(=O)CN(C)C(=O)c2cc3c(s2)CCC3)cc1OCC do in these assays?
AMA1 RON2 block: -26%

Results for COc1ccc2[nH]c(C(=O)NCCc3ccccc3)cc2c1 ?
AMA1 RON2 block: -24%; Shiga inhibitor: 85*; Lassa entry inh: -18%; CHX counter: 32*; Marburg entry inh: inconclusive

How did Cc1cc(OCCN2CCCCCC2)ccc1[N+](=O)[O-] do in these assays?
AMA1 RON2 block: -19%; Shiga inhibitor: -3; Lassa entry inh: 1%; CHX counter: 2; Marburg entry inh: -18%

How did O=C1CC(c2ccccc2)Oc2cc(O)cc(O)c21 (stereo not given) do in these assays?
AMA1 RON2 block: 0%; Shiga inhibitor: 57*; CHX counter: 16*

Results for Cn1cc(Cl)c(C(=O)NNC(=S)NC2CCCCC2)n1 ?
AMA1 RON2 block: 30%; Shiga inhibitor: 54*; Lassa entry inh: inconclusive; CHX counter: 23*; Marburg entry inh: inconclusive

Results for CCCC(=O)N1CCC1(C)C(=O)Nc1scc(C)c1C#N (stereo not given) ?
AMA1 RON2 block: -3%

What do the screens show for `COC(=O)c1ccc(NC(=O)CN2CCC(NC(=O)c3ccccc3F)CC2)cc1`?
AMA1 RON2 block: -5%

How did OCCN1CCOCCN(CCO)CCOCC1 do in these assays?
AMA1 RON2 block: 5%; Shiga inhibitor: -2; Lassa entry inh: 21%; CHX counter: -3; Marburg entry inh: inconclusive

How did COc1cc2ccc(=O)oc2c(O)c1OCC=C(C)C do in these assays?
AMA1 RON2 block: 12%; Shiga inhibitor: 85*; Lassa entry inh: 22%; CHX counter: 11; Marburg entry inh: 11%

How did COc1cccc(OCc2cc(C(=O)N3CCN(C(C)=O)CC3)no2)c1 do in these assays?
AMA1 RON2 block: 0%; Shiga inhibitor: 104*; CHX counter: 60*

What do the screens show for `Cc1cc(C)n(CC(O)COc2cccc(OCC(O)Cn3nc(C)cc3C)c2)n1` (stereo not given)?
AMA1 RON2 block: 8%; Shiga inhibitor: -11; Lassa entry inh: -11%; CHX counter: 6; Marburg entry inh: 18%

What do the screens show for `CN=Cc1sc2ccccc2c1O`?
AMA1 RON2 block: -6%; Shiga inhibitor: 33; Lassa entry inh: 2%; CHX counter: 19*; Marburg entry inh: 8%

Results for CC1Cc2nc(SCC(=O)NCc3ccco3)n(Cc3ccccc3)c(=O)c2S1 (stereo not given) ?
AMA1 RON2 block: -7%; Shiga inhibitor: 36*; Lassa entry inh: 3%; CHX counter: 17; Marburg entry inh: 18%

Results for COc1ccc(/C=C(\NC(=O)c2ccccc2)C(=O)NCCN2CCOCC2)cc1 ?
AMA1 RON2 block: 29%; Shiga inhibitor: -4; Lassa entry inh: 5%[46.1 µM]; CHX counter: 10; Marburg entry inh: inconclusive

What do the screens show for `CCCC/C=C1/CCC(CN(C)C)C1=O` (stereo not given)?
AMA1 RON2 block: -3%; Lassa entry inh: 7%[46.1 µM]; Marburg entry inh: 5%

How did Cc1ccc2[nH]c(-c3cccc(N)c3)cc2c1 do in these assays?
AMA1 RON2 block: -3%; Shiga inhibitor: 97*; Lassa entry inh: -1%; CHX counter: 30*; Marburg entry inh: inconclusive

How did CN(C)S(=O)(=O)c1cccc(-c2nnc(SCc3ccc4c(c3)OCCO4)o2)c1 do in these assays?
AMA1 RON2 block: -8%; Shiga inhibitor: 86; Lassa entry inh: -12%; CHX counter: 33*; Marburg entry inh: -11%

What do the screens show for `COc1ccccc1N(C(=O)c1csnn1)C(C(=O)NC1CCCC1)c1ccccc1` (stereo not given)?
AMA1 RON2 block: 3%; Shiga inhibitor: -5; Lassa entry inh: -5%[46.1 µM]; CHX counter: -4; Marburg entry inh: inconclusive

What do the screens show for `C[C@@H]1CN([C@H](C)CO)S(=O)(=O)c2ccc(Br)cc2O[C@H]1CN(C)C(=O)C1CCCCC1`?
AMA1 RON2 block: 6%

Results for CC(C)(C)NC(=O)c1ccc2nc(CCc3ccccc3)oc2c1 ?
Lassa entry inh: -10%[46.1 µM]

How did CCN1CCc2c(sc(NC(=S)NC(=O)c3ccccc3)c2C#N)C1 do in these assays?
AMA1 RON2 block: -25%; Shiga inhibitor: 29; Lassa entry inh: inconclusive; CHX counter: 22; Marburg entry inh: 0%

What do the screens show for `C/C(=N\Nc1ccc(F)cc1F)c1ccc(F)cc1`?
Shiga inhibitor: -14; CHX counter: -2; Marburg entry inh: 0%

What do the screens show for `Cc1nc(N)nc(COc2ccccc2)n1`?
AMA1 RON2 block: 1%; Shiga inhibitor: 46*; Lassa entry inh: -2%; CHX counter: 37*; Marburg entry inh: inconclusive

What do the screens show for `COc1ccccc1N1C(=O)NC(=O)/C(=C\c2cnn(-c3ccccc3)c2)C1=O`?
AMA1 RON2 block: 0%; Shiga inhibitor: 48*; Lassa entry inh: 5%[46.1 µM]; CHX counter: 13; Marburg entry inh: inconclusive

How did COc1ccc(CN2C(=O)C(CC(=O)NCc3cccs3)CC(C(=O)N(C(C)C)C(C)C)=C2C)cc1 (stereo not given) do in these assays?
AMA1 RON2 block: 2%

Screening data deposited in PubChem BioAssay by National Center for Advancing Translational Sciences (NCATS).
